The text below walks through data of PubChem BioAssay (EPA / NIEHS).

Conditions in all cases: mRNA level, 48 h; actives raise or lower the signal
Read-out in assay [1]: cysteine-aspartic acid protease (CASP8), CASP8 (gene 841)
Kind of assay: LTEA_HepaRG_CASP8: Life Technologies and Expression Analysis (LTEA) Assay for cysteine-aspartic acid protease (CASP8) using HepaRG (AID 2283480). The method in brief: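 Concentration-response in duplicate up to 100 uM (half-log steps, 0.5% DMSO) on differentiated HepaRG cultures for 48 h. Expression change of CASP8 mRNA is determined by TaqMan qRT-PCR with housekeeping-gene normalization.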

Read-out in assay [2]: Cytochrome P450 (CYP2B6), CYP2B6 (gene 1555)
Kind of assay: LTEA_HepaRG_CYP2B6: Life Technologies and Expression Analysis (LTEA) Assay for Cytochrome P450 (CYP2B6) using HepaRG (AID 2283481). The essentials:
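Using 48 h treatment of HepaRG cells in serum-free induction medium, concentrations spanned half-log steps from 100 uM in 0.5% DMSO vehicle. CYP2B6 mRNA induction or loss is scored by qRT-PCR against DMSO.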

Read-out in assay [3]: Cytochrome P450 2C19 (Homo sapiens) (UniProt P33261)
Kind of assay: LTEA_HepaRG_CYP2C19: Life Technologies and Expression Analysis (LTEA) Assay for CYP2C19 using HepaRG (AID 2283482). The essentials:
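Human HepaRG liver cells received test chemicals for 48 h (highest 100 uM, half-log dilutions in 0.5% DMSO). CYP2C19 mRNA induction or loss is read by multiplexed qRT-PCR and fitted in both directions versus vehicle.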

Read-out in a further assay: CYP2C8 (gene 1558)
Kind of assay: LTEA_HepaRG_CYP2C8: Life Technologies and Expression Analysis (LTEA) Assay for CYP2C8 using HepaRG (AID 2283483). The method in brief:
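This is a transcriptional endpoint in HepaRG cultures: 48 h exposure, highest concentration 100 uM. CYP2C8 mRNA is quantified by TaqMan qRT-PCR.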

Read-out in a further assay: CYP2C9 (gene 1559)
Briefly: LTEA_HepaRG_CYP2C9: Life Technologies and Expression Analysis (LTEA) Assay for CYP2C9 using HepaRG (AID 2283484). The method in brief: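 Eight-point concentration-response (highest 100 uM, half-log dilutions) in HepaRG cells for 48 h; CYP2C9 expression by qRT-PCR normalized to ACTB, GAPDH, POLR2A. Bidirectional fit, DMSO baseline.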

Read-out in a further assay: CYP2E1 (gene 1571)
Kind of assay: LTEA_HepaRG_CYP2E1: Life Technologies and Expression Analysis (LTEA) Assay for CYP2E1 using HepaRG (AID 2283485). The essentials:
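Readout is qRT-PCR of CYP2E1 mRNA, normalized to three housekeeping genes and fitted bidirectionally against 0.5% DMSO. HepaRG cells were dosed 48 h at eight concentrations, highest 100 uM with half-log dilutions.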

Read-out in a further assay: CYP4A11 (gene 1579)
Briefly: LTEA_HepaRG_CYP4A11: Life Technologies and Expression Analysis (LTEA) Assay for CYP4A11 using HepaRG (AID 2283486). The essentials: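 Readout is CYP4A11 mRNA induction or suppression (qRT-PCR, ACTB/GAPDH/POLR2A normalization) in human HepaRG cells after 48 h chemical treatment, concentrations to 100 uM in 0.5% DMSO, fitted bidirectionally against vehicle.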

Read-out in assay [4]: Cytochrome P450 3A4 (Homo sapiens) (UniProt P08684)
Briefly: LTEA_HepaRG_CYP3A4: Life Technologies and Expression Analysis (LTEA) Assay for CYP3A4 using HepaRG (AID 2283487). The essentials:
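In a human hepatic line (HepaRG), duplicate wells were treated 48 h with up to 100 uM chemical in half-log dilutions. Endpoint: CYP3A4 mRNA induction or loss relative to 0.5% DMSO vehicle, by qRT-PCR.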

Read-out in assay [5]: DNA damage-inducible transcript 3 (DDIT3), DDIT3 (gene 1649)
Briefly: LTEA_HepaRG_DDIT3: Life Technologies and Expression Analysis (LTEA) Assay for DNA damage-inducible transcript 3 (DDIT3) using HepaRG (AID 2283488). The method in brief: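 Cells are human HepaRG liver cells treated for 48 h with eight half-log concentrations up to 100 uM in 0.5% DMSO. Transcript levels come from qRT-PCR normalized to three housekeeping genes, with activity fitted in both directions relative to vehicle.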

Read-out in assay [6]: Pro-epidermal growth factor (Homo sapiens) (UniProt P01133)
Briefly: LTEA_HepaRG_EGF: Life Technologies and Expression Analysis (LTEA) Assay for Epidermal growth factor (EGF) using HepaRG (AID 2283489). The method in brief:
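EGF expression changes in human HepaRG cells are scored by bidirectional fitting relative to 0.5% DMSO controls. Chemicals are tested at eight half-log concentrations up to 100 uM for 48 h in serum-free induction medium.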

Read-out in assay [7]: Early growth response protein 1 (EGR1) transcription factor, EGR1 (gene 1958)
Briefly: LTEA_HepaRG_EGR1: Life Technologies and Expression Analysis (LTEA) Assay for Early growth response protein 1 (EGR1) transcription factor using HepaRG (AID 2283490). The essentials: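 EGR1 expression change in human HepaRG after 48 h chemical exposure, assessed by housekeeping-normalized qRT-PCR; concentration-response up to 100 uM, fitted in both directions against DMSO controls.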

Read-out in assay [8]: Ezrin (EZR), EZR (gene 7430)
Kind of assay: LTEA_HepaRG_EZR: Life Technologies and Expression Analysis (LTEA) Assay for Ezrin (EZR) using HepaRG (AID 2283491). The essentials:
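Gain or loss of EZR mRNA is scored relative to 0.5% DMSO in human HepaRG cultures treated 48 h with test chemicals in duplicate, eight half-log concentrations from 100 uM.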

Read-out in assay [9]: Cytochrome P450 3A7 (Homo sapiens) (UniProt P24462)
Briefly: LTEA_HepaRG_CYP3A7: Life Technologies and Expression Analysis (LTEA) Assay for CYP3A7 using HepaRG (AID 2283492). The essentials: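 Cells were thawed, plated, cultured 48 h, then treated for a further 48 h with chemicals (eight-point half-log series from 100 uM, 0.5% DMSO). RNA was isolated and CYP3A7 expression quantified by qRT-PCR normalised to ACTB, GAPDH and POLR2A.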

Read-out in another assay: CYP3A5 (gene 1577)
Briefly: LTEA_HepaRG_CYP3A5: Life Technologies and Expression Analysis (LTEA) Assay for CYP3A5 using HepaRG (AID 2283493). The method in brief:
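Human HepaRG hepatic cells receive 48 h chemical treatment at eight concentrations (half-log steps from 100 uM) in 0.5% DMSO. Expression of CYP3A5 is quantified by Fluidigm qRT-PCR and normalized to three reference genes.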

Read-out in assay [10]: Fatty Acid-Binding Protein 1 (FABP1), FABP1 (gene 2168)
Kind of assay: LTEA_HepaRG_FABP1: Life Technologies and Expression Analysis (LTEA) Assay for Fatty Acid-Binding Protein 1 (FABP1) using HepaRG (AID 2283494). The essentials: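 Values reflect bidirectional concentration-response fitting of FABP1 mRNA change against 0.5% DMSO controls. Human HepaRG cultures received eight half-log doses (top 100 uM) for 48 h; expression quantified by TaqMan qRT-PCR with housekeeping-gene normalization.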

Read-out in assay [11]: Cytochrome P450 7A1 (Homo sapiens) (UniProt P22680)
Briefly: LTEA_HepaRG_CYP7A1: Life Technologies and Expression Analysis (LTEA) Assay for Cytochrome P450 7A1 (CYP7A1) using HepaRG (AID 2283496). The method in brief:
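HepaRG, 48 h exposure, 8-pt half-log series from 100 uM, 0.5% DMSO vehicle, duplicates. Readout: TaqMan qRT-PCR mRNA vs three housekeeping genes; bidirectional curve fit against DMSO baseline.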

Read-out in assay [12]: Glutathione S-Transferase (GSTA2), GSTA2 (gene 2939)
Kind of assay: LTEA_HepaRG_GSTA2: Life Technologies and Expression Analysis (LTEA) Assay for Glutathione S-Transferase (GSTA2) using HepaRG (AID 2283497). The essentials:
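Oxidative-stress marker GSTA2 is quantified by TaqMan qRT-PCR in HepaRG cultures treated 48 h across an eight-point range to 100 uM. Expression is normalized to endogenous controls and compared with 0.5% DMSO vehicle.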

Read-out in assay [13]: Glutamate-cysteine ligase catalytic (GCLC), GCLC (gene 2729)
Briefly: LTEA_HepaRG_GCLC: Life Technologies and Expression Analysis (LTEA) Assay for Glutamate-cysteine ligase catalytic (GCLC) using HepaRG (AID 2283498). The method in brief:
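Oxidative-stress marker GCLC is measured as mRNA change in human HepaRG liver cells after 48 h chemical treatment in 0.5% DMSO, eight concentrations from 100 uM. Activity is fitted bidirectionally against vehicle.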

Read-out in assay [14]: growth arrest and DNA damage 45 (GADD45G), GADD45G (gene 10912)
Briefly: LTEA_HepaRG_GADD45G: Life Technologies and Expression Analysis (LTEA) Assay for growth arrest and DNA damage 45 (GADD45G) using HepaRG (AID 2283499). The method in brief:
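Human hepatic HepaRG line treated 48 h with chemicals (eight concentrations, half-log steps from 100 uM); transcript induction or repression of GADD45G scored by qRT-PCR versus DMSO vehicle.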

Read-out in assay [15]: Glutathione S-transferase M3 (GSTM3), GSTM3 (gene 2947)
Kind of assay: LTEA_HepaRG_GSTM3: Life Technologies and Expression Analysis (LTEA) Assay for Glutathione S-transferase M3 (GSTM3) using HepaRG (AID 2283501). The essentials:
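Changes in GSTM3 expression, an oxidative-stress marker, were scored by bidirectional curve fitting against 0.5% DMSO vehicle. Human HepaRG cultures received chemicals for 48 h in duplicate, highest concentration 100 uM with half-log dilutions.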

Active and inactive are the calls of the source. How the source made its calls: active means hit-call score of the fitted dose curve at least 0.9, where 1 is the maximum; inactive means score below 0.9.

Cytochrome P450 3A7 (Homo sapiens), sequence (P24462 whole entry, looked up): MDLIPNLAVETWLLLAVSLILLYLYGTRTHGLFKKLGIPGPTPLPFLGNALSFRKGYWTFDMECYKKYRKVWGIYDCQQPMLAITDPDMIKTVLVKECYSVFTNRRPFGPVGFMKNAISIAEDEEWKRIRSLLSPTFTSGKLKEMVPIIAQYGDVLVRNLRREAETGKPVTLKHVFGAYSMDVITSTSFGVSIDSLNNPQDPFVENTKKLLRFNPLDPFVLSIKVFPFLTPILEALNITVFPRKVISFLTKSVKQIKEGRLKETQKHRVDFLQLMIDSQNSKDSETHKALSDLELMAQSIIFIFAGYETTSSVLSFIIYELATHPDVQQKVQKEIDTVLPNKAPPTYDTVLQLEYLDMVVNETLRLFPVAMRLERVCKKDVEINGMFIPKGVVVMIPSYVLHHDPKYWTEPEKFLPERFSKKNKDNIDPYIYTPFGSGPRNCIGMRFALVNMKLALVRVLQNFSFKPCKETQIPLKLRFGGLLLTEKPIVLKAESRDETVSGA
Cytochrome P450 2C19 (Homo sapiens), sequence (P33261 whole entry, looked up): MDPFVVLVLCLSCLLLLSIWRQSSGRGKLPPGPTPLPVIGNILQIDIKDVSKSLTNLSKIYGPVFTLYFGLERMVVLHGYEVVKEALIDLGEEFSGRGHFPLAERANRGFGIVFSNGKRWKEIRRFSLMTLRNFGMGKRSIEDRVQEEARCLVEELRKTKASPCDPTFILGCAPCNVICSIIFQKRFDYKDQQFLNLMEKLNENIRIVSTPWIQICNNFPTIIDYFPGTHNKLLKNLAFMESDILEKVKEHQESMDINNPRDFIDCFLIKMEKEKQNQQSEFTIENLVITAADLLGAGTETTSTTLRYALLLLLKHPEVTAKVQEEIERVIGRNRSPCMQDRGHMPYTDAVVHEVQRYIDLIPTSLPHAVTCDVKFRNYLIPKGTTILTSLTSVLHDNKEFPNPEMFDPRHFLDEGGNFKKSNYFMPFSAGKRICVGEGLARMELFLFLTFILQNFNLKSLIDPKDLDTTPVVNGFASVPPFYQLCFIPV
Cytochrome P450 3A4 (Homo sapiens), sequence (P08684 whole entry, looked up): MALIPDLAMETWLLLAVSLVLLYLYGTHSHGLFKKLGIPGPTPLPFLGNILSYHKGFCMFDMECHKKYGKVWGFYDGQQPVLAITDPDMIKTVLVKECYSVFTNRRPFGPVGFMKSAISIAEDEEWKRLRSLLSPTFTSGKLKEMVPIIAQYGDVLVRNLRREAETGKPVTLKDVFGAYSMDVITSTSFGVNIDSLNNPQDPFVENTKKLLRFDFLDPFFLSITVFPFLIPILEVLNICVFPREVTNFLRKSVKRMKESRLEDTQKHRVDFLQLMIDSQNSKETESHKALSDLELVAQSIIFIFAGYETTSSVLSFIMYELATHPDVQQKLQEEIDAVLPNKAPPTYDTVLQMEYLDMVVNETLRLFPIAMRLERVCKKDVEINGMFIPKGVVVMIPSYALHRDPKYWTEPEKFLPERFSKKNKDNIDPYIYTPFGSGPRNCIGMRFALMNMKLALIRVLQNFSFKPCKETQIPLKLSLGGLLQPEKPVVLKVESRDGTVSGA

The AC50 is the concentration giving half of the maximal activity seen. With `C[C@]12CCC(=O)C[C@@H]1CC[C@@H]1[C@@H]2CC[C@]2(C)[C@@H](O)CC[C@@H]12`, the call (in assay [1]; in [2]; with CYP2C8 (gene 1558); with CYP2C9 (gene 1559); in assay [4]; in assay [5]) was inactive. Further, the outcome (in assay [6]; in [7]; in assay [8]; in [9]; with CYP3A5 (gene 1577); in [10]) was inactive. Besides, the call in assay [11], in assay [12], in [13], in assay [14] and in assay [15] was inactive. Besides, the figures for the AC50 (in assay [3]; with CYP2E1 (gene 1571); in the assay with CYP4A11 (gene 1579)) were 23.6 µM (active), 50 µM (active) and 23.9 µM (active), respectively.

Take `CC(C)(OO)c1ccccc1`: the compound was called inactive (in assay [1]; in assay [3]; with CYP2C8 (gene 1558); with CYP2C9 (gene 1559); with CYP2E1 (gene 1571); with CYP4A11 (gene 1579)). Further, the compound was classed as inactive in [4], in [5], in assay [6], in [7], in assay [8] and in [9]. For the same compound, the result (in the assay with CYP3A5 (gene 1577); in assay [10]; in assay [11]; in assay [12]; in assay [13]; in assay [14]) was inactive. In addition, the call in assay [15] was inactive. In addition, the AC50 in [2] was 22.9 µM (active).

As for `CCCCCCCCc1ccc(O)cc1`, the compound was classed as inactive (in [1]; in assay [2]; in assay [3]; in the assay with CYP2C8 (gene 1558); in the assay with CYP2C9 (gene 1559); with CYP2E1 (gene 1571)). For the same compound, the call (in [4]; in assay [5]; in assay [7]; in [8]; in assay [9]; with CYP3A5 (gene 1577)) was inactive. For the same compound, the compound was called inactive in assay [12], in [13], in assay [14] and in assay [15]. Moreover, the half-maximal activity concentration (AC50) in the assay with CYP4A11 (gene 1579) was 65.8 µM (active); in assay [10], 71.8 µM (active).

Turning to `CCC(C)(C)c1ccc(O)c(C(C)(C)CC)c1`, the compound was classed as inactive (in [1]; in assay [2]; in assay [3]; with CYP2C8 (gene 1558); with CYP2C9 (gene 1559); with CYP2E1 (gene 1571)). Also, the call (with CYP4A11 (gene 1579); in [4]; in assay [5]; in assay [6]; in [7]; in assay [8]) was inactive. Moreover, the compound was classed as inactive (in assay [9]; with CYP3A5 (gene 1577); in [10]; in assay [11]; in [12]; in [13]). Further, the call in assay [14] and in [15] was inactive.
